In PubChem BioAssay (NCI):
The panel holds about 79,000 compounds, 15% with a hit somewhere; the sample as a whole holds those more often. Activity calls are given as the source filed them. Cut-off read from the data, not from the text of the source: active = growth inhibition above about 70%; inactive = the rest.

Experiment: NCI Yeast Anticancer Drug Screen. Data for the sgs1 strain (AID 173);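 note: 0% = growth of vehicle-only control cultures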
Conditions: S. cerevisiae sgs1 mutant, hits give high values
Description: Growth inhibition of yeast strains with defined genetic alterations is measured as a screen for potential anti-cancer activity. Selected strains with alterations in DNA damage repair or cell cycle control were exposed to compounds and growth inhibition was measured relative to vehicle treated controls. The strain used in this assay is sgs1

Measured: growth inhibition

CN(C)CCNC(=Cc1ccc2ccccc2[n+]1C)NCCN(C)C
inactive: at 1.2 µM 0% | at 3.7 µM 0% | at 11.0 µM 0% | at 33.0 µM 0% | at 100.0 µM 1%

CCN1CCC(O)(c2ccc(Oc3ccc(C)cc3)cc2)C(C(=O)c2ccc(Oc3ccc(C)cc3)cc2)C1 (stereo not given)
inactive: at 1.2 µM -18% | at 3.7 µM -22%
active: at 11.0 µM 97% | at 33.0 µM 96% | at 100.0 µM 93%

COc1cccc(C(NC2=NCCC=N2)c2cc3c(cc2O)OCO3)c1O (stereo not given)
inactive: at 1.2 µM 4% | at 3.7 µM 6% | at 11.0 µM 21% | at 33.0 µM 46% | at 100.0 µM 57%

O=C(Nn1c(-c2ccccc2)nc2ccccc2c1=O)c1ccc(CS)cc1
active: at 100.0 µM 98%
inactive: at 1.2 µM 15% | at 3.7 µM 8% | at 11.0 µM 21% | at 33.0 µM 65%

CCOC(=O)C(Cc1c2ccccc2cc2ccccc12)(NC(C)=O)C(=O)OCC
inactive: at 1.2 µM -1% | at 3.7 µM 1% | at 11.0 µM -1% | at 33.0 µM 5% | at 100.0 µM 9%

c1ccc2c(c1)N=C1CCCC3CCCC123 (stereo not given)
inactive: at 1.2 µM -1% | at 3.7 µM 9% | at 11.0 µM 12% | at 33.0 µM 16%
active: at 100.0 µM 99%

O=C(NCCCCN(CCCNC(=O)C(F)(F)F)Cc1ccccc1)C(F)(F)F
inactive: at 1.2 µM 40% | at 3.7 µM 41% | at 11.0 µM 44% | at 33.0 µM 15% | at 100.0 µM 36%

NCCOc1ccc(/C(=C(/Cl)c2ccccc2)c2ccccc2)cc1
inactive: at 1.2 µM 26% | at 3.7 µM 23% | at 11.0 µM 55%
active: at 33.0 µM 99% | at 100.0 µM 97%
